NR3A LBD binder: modulators (binders) of human NR3A ligand-binding domain; NR3A LBD differential scanning fluorimetry, Tm shift; 0% = protein alone, 100% = glycine-bound protein; Tm shift relative to glycine control, % at 25 µM; 340,000 tested, 2.5% active;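 active = melting temperature shift of at least 10% of the positive control shift, at one fixed dose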
MPTP block: inhibitors of mitochondrial permeability transition pore; isolated mouse mitochondria, Ca2+ swelling absorbance, 30 min; inhibition, % at 10 µM; 360,000 tested, 1.4% active; AID 602449;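 active = inhibition of 50% or more, scaled per plate between neutral and stimulator controls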
beta cell repl: inducers of beta-cell replication in MIN6 cells; MIN6 cells proliferation, ATPlite luminescence, 48 h; cells starved in 0.2% serum; 100% = growth in 10% serum; proliferation, % at 10 µM; 330,000 tested, 0.29% active; AID 2380;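 active = compounds whose signal lies at least 3.5 SD above the mean of all wells on their plate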
FAS TE block: blocks the thioesterase domain of human fatty acid synthase | P49327 | recombinant FAS-TE, OMFH fluorogenic substrate, fluorescence endpoint | inhibition, % at 15 µM | 360,000 tested, 0.67% active;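 active = compounds whose normalised, plate-corrected inhibition of enzyme fluorescence in the single-dose primary screen is 50% or more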
Target sequence (P49327 whole entry, looked up, the tested form may be a part): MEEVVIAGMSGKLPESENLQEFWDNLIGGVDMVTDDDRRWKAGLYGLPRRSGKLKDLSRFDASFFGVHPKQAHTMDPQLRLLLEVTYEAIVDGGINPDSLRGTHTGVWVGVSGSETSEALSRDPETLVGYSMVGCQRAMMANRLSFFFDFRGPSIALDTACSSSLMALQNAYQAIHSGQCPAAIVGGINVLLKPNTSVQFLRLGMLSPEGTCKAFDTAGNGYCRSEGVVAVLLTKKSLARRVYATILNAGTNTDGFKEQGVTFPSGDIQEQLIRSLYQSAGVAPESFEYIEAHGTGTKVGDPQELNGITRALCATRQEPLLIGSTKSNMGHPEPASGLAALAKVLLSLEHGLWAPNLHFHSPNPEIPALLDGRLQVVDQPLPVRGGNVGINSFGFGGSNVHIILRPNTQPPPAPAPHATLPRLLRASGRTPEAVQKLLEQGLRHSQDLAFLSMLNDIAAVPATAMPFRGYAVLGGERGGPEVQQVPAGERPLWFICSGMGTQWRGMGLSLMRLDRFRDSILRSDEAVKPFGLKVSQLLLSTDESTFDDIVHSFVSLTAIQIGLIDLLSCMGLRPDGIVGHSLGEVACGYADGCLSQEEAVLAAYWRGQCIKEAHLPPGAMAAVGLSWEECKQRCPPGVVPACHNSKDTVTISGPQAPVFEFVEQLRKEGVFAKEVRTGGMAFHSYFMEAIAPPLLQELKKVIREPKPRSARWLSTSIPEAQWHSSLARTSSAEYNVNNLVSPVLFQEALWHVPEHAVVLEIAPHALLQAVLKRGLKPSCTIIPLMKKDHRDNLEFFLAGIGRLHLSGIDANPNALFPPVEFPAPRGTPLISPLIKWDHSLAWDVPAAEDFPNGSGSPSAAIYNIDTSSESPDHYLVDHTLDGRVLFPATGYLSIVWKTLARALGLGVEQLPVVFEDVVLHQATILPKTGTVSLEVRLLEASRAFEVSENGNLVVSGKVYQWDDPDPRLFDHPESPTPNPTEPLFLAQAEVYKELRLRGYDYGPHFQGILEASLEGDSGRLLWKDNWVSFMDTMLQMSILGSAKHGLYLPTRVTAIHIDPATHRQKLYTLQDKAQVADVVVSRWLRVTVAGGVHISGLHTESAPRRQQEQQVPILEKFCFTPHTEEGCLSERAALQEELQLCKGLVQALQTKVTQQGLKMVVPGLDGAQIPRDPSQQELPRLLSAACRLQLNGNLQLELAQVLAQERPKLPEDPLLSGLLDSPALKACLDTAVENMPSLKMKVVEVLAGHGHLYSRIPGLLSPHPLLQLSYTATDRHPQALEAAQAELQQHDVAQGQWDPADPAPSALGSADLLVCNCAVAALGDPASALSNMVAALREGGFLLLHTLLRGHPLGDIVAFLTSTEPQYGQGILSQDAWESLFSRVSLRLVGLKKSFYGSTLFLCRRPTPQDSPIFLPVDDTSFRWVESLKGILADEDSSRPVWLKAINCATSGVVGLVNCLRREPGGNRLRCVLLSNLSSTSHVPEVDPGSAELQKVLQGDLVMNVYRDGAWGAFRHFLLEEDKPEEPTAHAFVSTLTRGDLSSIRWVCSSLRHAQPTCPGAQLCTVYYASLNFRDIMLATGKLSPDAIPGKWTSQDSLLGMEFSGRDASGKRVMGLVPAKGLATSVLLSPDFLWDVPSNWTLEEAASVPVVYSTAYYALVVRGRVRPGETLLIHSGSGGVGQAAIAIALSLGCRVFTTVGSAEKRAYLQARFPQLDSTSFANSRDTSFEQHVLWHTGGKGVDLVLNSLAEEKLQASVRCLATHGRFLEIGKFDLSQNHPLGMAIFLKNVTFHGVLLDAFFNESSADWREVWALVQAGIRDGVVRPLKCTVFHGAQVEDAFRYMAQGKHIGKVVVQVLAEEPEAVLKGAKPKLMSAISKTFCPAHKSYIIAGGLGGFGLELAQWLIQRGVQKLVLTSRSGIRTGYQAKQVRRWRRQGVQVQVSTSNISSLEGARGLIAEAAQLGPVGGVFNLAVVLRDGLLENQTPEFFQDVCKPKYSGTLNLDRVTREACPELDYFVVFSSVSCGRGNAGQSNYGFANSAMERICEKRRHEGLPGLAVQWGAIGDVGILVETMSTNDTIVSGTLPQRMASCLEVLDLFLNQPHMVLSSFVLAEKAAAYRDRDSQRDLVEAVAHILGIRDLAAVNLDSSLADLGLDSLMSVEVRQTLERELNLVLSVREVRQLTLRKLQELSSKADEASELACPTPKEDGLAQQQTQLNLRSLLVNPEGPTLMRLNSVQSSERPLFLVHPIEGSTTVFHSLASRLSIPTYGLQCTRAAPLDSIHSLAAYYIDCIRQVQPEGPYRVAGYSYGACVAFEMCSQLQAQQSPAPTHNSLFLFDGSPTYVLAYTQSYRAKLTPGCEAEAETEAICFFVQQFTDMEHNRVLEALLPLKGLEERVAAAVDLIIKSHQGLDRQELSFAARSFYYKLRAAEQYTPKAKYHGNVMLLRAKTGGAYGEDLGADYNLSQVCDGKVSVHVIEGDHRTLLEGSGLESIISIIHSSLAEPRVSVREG
p-CIP stab down: compounds decreasing mouse p/CIP protein stability; Q05BA5; F442A p/CIP-EGFP cells, EGFP fluorescence, 16 h; decrease of EGFP signal, % at 10 µM; 290,000 tested, 0.01% active;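 active = EGFP signal decrease of at least 30% at 10 µM or well 3 SD below plate mean, unless failing retest; inactive = the rest, including hits failing retest or dose response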
FAS-TE conf: confirmation of human fatty acid synthase thioesterase inhibitors. inhibition, % at 15 µM. shares compounds with FAS TE block. recombinant FAS-TE, OMFH fluorogenic substrate, fluorescence. AID 624325. 2,300 tested, 45% active;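 active = compounds inhibiting the enzyme by at least 50% at 15 µM in any one of the replicates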
Large screens that a line does not name were inactive (follow-up assays come after a bar, where shown). Shown are actives, neighbours in structure and some others; about 4.1% of the full set was active somewhere.

Cc1cc(-c2nc3ccccc3c(=O)o2)ccc1[N+](=O)[O-]	none
O=S(=O)(Nc1cccc(-c2ccc(N3CCCCCC3)nn2)c1)c1ccccc1Cl	FAS TE block 50 | FAS-TE conf inactive
CCN1C(=O)[C@H]2[C@@H](c3ccc(-c4ccc5c(c4)OCO5)cc3)N[C@@](Cc3ccccc3)(C(=O)OC)[C@H]2C1=O	FAS TE block 67 (no result: p-CIP stab down) | FAS-TE conf inactive
CCC(c1ccccc1)c1nc(-c2ccccn2)no1 (stereo not given)	none
CC(C)CC1NC(=O)c2cc3ccccc3cc2-n2c1nc1cc(Cl)ccc1c2=O (stereo not given)	FAS TE block 82 (no result: NR3A LBD binder, beta cell repl, p-CIP stab down) | FAS-TE conf inactive
COCCNC(=O)CN(C(=O)Cn1nnc2ccccc21)c1cc(C)cc(C)c1	none
CN(C)c1ccc(CNC(=O)C2Cc3c(-c4ccccc4Oc4ccccc4)ccnc3O2)cc1 (stereo not given)	none (no result: NR3A LBD binder, beta cell repl, p-CIP stab down)
Cc1cccc(COCC(CC(C)C)N2CCN(C(=O)c3ccc(C(C)(C)C)cc3)CCC2=O)c1 (stereo not given)	FAS TE block 58.6 | FAS-TE conf 56.4
CC(=O)Nc1sc2c(c1C#N)CCCC2	none
Cc1ccc(S(=O)(=O)n2ccc3c(OCCOCCSCC(NC(=O)OC(C)(C)C)C(=O)O)cccc32)cc1 (stereo not given)	none
CC(=O)Nc1cc(-c2cccc(F)c2)cn2c(-c3ccc(F)cc3)cnc12	none (no result: NR3A LBD binder, beta cell repl, p-CIP stab down)
Cc1ccccc1-n1c(SCC(=O)c2c(N)n(C)c(=O)n(C)c2=O)nc2sc3c(c2c1=O)CCCC3	FAS TE block 90 | FAS-TE conf inactive
Cc1c(NC(=O)COC(=O)C2(c3ccccc3F)CCCC2)c(=O)n(-c2ccccc2)n1C	none
CSCC[C@H](NC(=O)c1cc([N+](=O)[O-])ccc1Cl)c1nc2ccccc2[nH]1	FAS TE block 63 | FAS-TE conf inactive
CCCCNC(=O)C1(C)CCN1C(=O)CSc1ccccc1 (stereo not given)	none (no result: NR3A LBD binder, beta cell repl, p-CIP stab down)
O=[N+]([O-])c1ccc(Sc2n[nH]c(-c3ccccc3)n2)nc1	FAS TE block 52 | FAS-TE conf 64
O=C(c1ccc(Cl)c(S(=O)(=O)N2CCc3ccccc32)c1)N1CCN(c2ccccc2O)CC1	none (no result: p-CIP stab down)
CC#CCN1c2ccccc2[C@]23C[C@@H](C(=O)OC)N(C(=O)c4cc(C)oc4C)C2=NC(C(=O)OC)=C(C(=O)OC)[C@H]13	FAS TE block 59 | FAS-TE conf inactive
O=C(COc1ccc([N+](=O)[O-])cc1)NCCC1=CCCCC1	FAS TE block 62.8 | FAS-TE conf 63.9
O=C1OC(c2ccccc2)=NC12CC2c1ccc(Cl)cc1 (stereo not given)	FAS TE block 90 | FAS-TE conf 97
CCCCNC(=O)Nc1ccccc1C(=O)NCCC	none
CCOc1cc(/C=N/Nc2nc(N3CCCCC3)nc(N3CCCCC3)n2)ccc1OC(=O)c1ccco1	FAS TE block 71 | FAS-TE conf inactive
Cc1[nH]c2ccccc2c1/C=C(\C#N)C(=O)NCc1ccccc1	none
NC(=S)N/N=C/c1ccc(-c2ccc(SC(F)F)cc2)o1	FAS TE block 55 | FAS-TE conf 39
COc1ccc(C(C)(NC(C)=O)c2nc(-c3ccccc3OC)cs2)cc1 (stereo not given)	none (no result: NR3A LBD binder, beta cell repl, p-CIP stab down)
CCN(Cc1ccccc1)C(=O)c1c[nH]c2ccc(S(=O)(=O)N(C)CCC#N)cc2c1=O	FAS TE block 59 | FAS-TE conf 67
OC[C@@H]1CN(Cc2cccs2)C[C@H](n2cnc3c(NCc4ccc(F)cc4)ncnc32)O1	none (no result: NR3A LBD binder, beta cell repl, p-CIP stab down)
O[C@H]1C[C@H](c2ccc(Cl)cc2)N(CC2CCCCC2)C[C@@H]1n1cc(C2CC2)nn1	FAS TE block 59 (no result: NR3A LBD binder, beta cell repl, p-CIP stab down) | FAS-TE conf 56
Cn1c(SCc2c(Cl)cccc2Cl)nc(C(F)(F)F)cc1=O	FAS TE block 52 | FAS-TE conf inactive
O=C(NCCc1c[nH]c2ccccc12)c1cncc(Br)c1	none
CC(C)CN1CCC(CN2CCNC(=O)C2=O)CC1	none (no result: beta cell repl, p-CIP stab down)
Cc1ccc(C)c(NC(=O)C2(C)CCCN2C(=O)C(C)C)c1 (stereo not given)	none (no result: NR3A LBD binder, beta cell repl, p-CIP stab down)
COc1ccc([C@@H]2[C@@H]3C(=O)N(C(C)(C)C)C(=O)[C@@H]3[C@]3(Cc4ccc(Cl)cc4)C(=O)N(c4ccc(OC)cc4)C(=O)N23)cc1	FAS TE block 92 (no result: p-CIP stab down) | FAS-TE conf inactive
CCOc1ccc(NC(=O)c2cc([N+](=O)[O-])ccc2N2CCOCC2)cc1	FAS TE block 55.0 (no result: p-CIP stab down) | FAS-TE conf 64.9
CNC(=O)C[C@H]1C(=O)N(c2ccc(Br)cc2)C[C@@H]1C	none (no result: NR3A LBD binder, beta cell repl, p-CIP stab down)
CC1=C(C(=O)N(C(C)C)C(C)C)CC(CC(=O)NCCCCc2ccccc2)C(=O)N1Cc1ccc(C(C)(C)C)cc1 (stereo not given)	none (no result: NR3A LBD binder, beta cell repl, p-CIP stab down)
CC(C)c1ccc(/C=N/NC(=O)CN(c2cccc(Cl)c2Cl)S(C)(=O)=O)cc1	FAS TE block 57 | FAS-TE conf 58
CC(C)c1ccc(CSc2ccc(S(=O)(=O)N3CCOCC3)cn2)cc1	FAS TE block 69 (no result: p-CIP stab down) | FAS-TE conf 36
CCc1nc2ccc(C(=O)NCc3ccc4c(c3)OCO4)cn2c1N(CC)CCOC	none (no result: NR3A LBD binder, beta cell repl, p-CIP stab down)
Cc1cccc(COC[C@H](CC(C)C)N2CCN(C(=O)c3ccc(C(C)(C)C)cc3)CCC2=O)c1	FAS TE block 54.3 (no result: NR3A LBD binder, beta cell repl, p-CIP stab down) | FAS-TE conf 44.7
CCCNC(=O)C1(C)CCN(C(=O)c2cccc(C(F)(F)F)c2)C1 (stereo not given)	none (no result: NR3A LBD binder, beta cell repl, p-CIP stab down)
CC(C)(C)C(=O)N1CCN(c2ccc([N+](=O)[O-])c(-n3nc(-c4ccccc4)c4ccccc4c3=O)c2)CC1	FAS TE block 74 | FAS-TE conf inactive
CCN(Cc1ccccc1)c1ccc(/C=N/NC(=O)c2cccc(S(=O)(=O)N3CCOCC3)c2)cc1	FAS TE block 82 | FAS-TE conf inactive
CCCCC[C@@H](C)N1C[C@@H](COCc2ccccc2)Oc2cc(N3CC[C@H](N(C)C)C3)ccc2S1(=O)=O	none (no result: NR3A LBD binder, beta cell repl, p-CIP stab down)
CC(=O)OCCCNc1cc(Sc2nc3ccccc3s2)c2nonc2c1[N+](=O)[O-]	FAS TE block 82 | FAS-TE conf 67
C[C@]12C(=O)N(c3ccc(Cl)cc3)C(=O)N1[C@H]1c3ccccc3OC[C@@H]1[C@H]2c1ccccc1	FAS TE block 93 | FAS-TE conf inactive
Cc1cccc(NC(=S)/N=C(\N)Nc2nc(C)c3ccccc3n2)c1	FAS TE block 59 | FAS-TE conf inactive
O=C1NC[C@H](CCCCN2C[C@H](Cc3ccc(O)cc3)N(CC3CCCCC3)C(=O)C2=O)N(Cc2ccccc2)C1=O	none (no result: NR3A LBD binder, beta cell repl, p-CIP stab down)
Nc1c(Cl)cc(-c2csc(N3CCCC3c3nc4cc(Cl)c(N5CCCCC5)cc4n3CCOCCO)n2)cc1Cl (stereo not given)	FAS TE block 70 (no result: p-CIP stab down) | FAS-TE conf inactive
